An excerpt weighted towards active compounds, which were near 1.3% of everything screened.
NCOA2 inhibitor: inhibits human steroid receptor coactivator 2; AID 651957; HEK293 GAL4-SRC2 luciferase reporter, luminescence; inhibition, % at 9 µM; Q15596; 370,000 compounds, 0.17% hits;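 active = inhibition above the mean inhibition of all tested compounds plus 3 SD, set per campaign, cut at about 52% in these data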;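 also: 0% = DMSO treated cells and 100% = cells given Gossypol at 36 µM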
NR2F2 inh: inhibitors of human COUP-TFII (NR2F2). inhibition, % at 8.6 µM. AID 686940. 370,000 compounds, 0.7% hits. HEK293T NGFI-A luciferase reporter, luminescence. P24468;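 active = inhibition above a per-plate cutoff, mean inhibition of test wells between control levels plus 3 SD, cut at about 38% in these data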;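 also: cells cotransfected with COUP-TFII expression vector driving the NGFI-A reporter; 0% = median of COUP-TF2 test wells and 100% = reporter-only cells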
Target sequence (P24468 whole entry, looked up): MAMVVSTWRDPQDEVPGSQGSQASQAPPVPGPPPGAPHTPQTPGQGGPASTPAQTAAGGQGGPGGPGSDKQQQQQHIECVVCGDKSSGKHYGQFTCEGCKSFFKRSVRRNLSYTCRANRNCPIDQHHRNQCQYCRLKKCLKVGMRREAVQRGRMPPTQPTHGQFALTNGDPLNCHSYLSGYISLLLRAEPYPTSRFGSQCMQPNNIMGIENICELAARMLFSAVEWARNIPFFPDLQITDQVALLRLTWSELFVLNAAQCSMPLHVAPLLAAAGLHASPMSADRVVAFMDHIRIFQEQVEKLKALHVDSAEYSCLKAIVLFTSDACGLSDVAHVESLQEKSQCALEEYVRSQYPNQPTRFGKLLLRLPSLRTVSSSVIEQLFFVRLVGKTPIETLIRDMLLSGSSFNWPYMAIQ
Gli-Sufu antag: Gli-Sufu pathway antagonism; AID 588413; 340,000 compounds, 0.74% hits; Sufu-KO-LIGHT fibroblasts, Gli luciferase reporter luminescence; inhibition, % at 5 µM;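 active = inhibition above about 55%, limit read from the data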;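 also: 0% = DMSO-treated cells and 100% = wells with medium but no cells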
NR5A2 inv ag: inverse agonists of human LRH-1 (NR5A2). O00482. HEK293T StAR-luciferase reporter, LRH-1 transfected, 24 h. inhibition, % at 3.6 µM. 360,000 compounds, 0.13% hits. AID 602396;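 active = inhibition above the mean inhibition of all tested compounds plus 3 SD, cut at about 73% in these data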;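 also: 0% = DMSO wells and 100% = reporter-only cells lacking LRH-1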
SRC1 inh: inhibits human SRC1 coactivator. inhibition, % at 3.6 µM. HEK293 GAL4-SRC1 luciferase reporter, luminescence. Q15788. 360,000 compounds, 0.12% hits;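 active = inhibition above the campaign mean plus 3 SD, with each screening campaign given its own cutoff, cut at about 60% in these data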;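 also: 0% = DMSO treated cells and 100% = gossypol at 36 µM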
NCOA3 inh: inhibits human SRC3 coactivator. HEK293 GAL4-SRC3 luciferase reporter, luminescence. inhibition, % at 3.6 µM. 360,000 compounds, 0.17% hits. AID 588352;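 active = inhibition above a per-campaign cutoff, the mean of all compounds plus 3 SD, cut at about 60% in these data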;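 also: 0% = DMSO-treated cells and 100% = gossypol-treated cells at 36 µM; higher means less SRC3-driven luciferase light from the GAL4 reporter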
Gli-Sufu confirm: Gli-SUFU antagonism confirmation, single concentration | shares compounds with Gli-Sufu antag | Sufu-KO-LIGHT cells, Gli luciferase reporter, luminescence | inhibition, % at 5 µM | 2,500 compounds, 40% hits;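 active = mean inhibition at 5 µM reaching about 45%, limit read from the data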;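 also: plate controls were DMSO-treated cells for no effect and wells lacking cells for full effect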
SufuKO cytotox: counter-screen for Gli-SUFU antagonists: cytotoxicity; cytotoxicity, % at 5 µM; Sufu-KO-LIGHT cells cytotoxicity, ATP luminescence; 2,500 compounds, 32% hits; shares compounds with Gli-Sufu antag;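 active = mean cytotoxicity at 5 µM above about 25%, limit read from the data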;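 also: cells exposed to compound overnight for roughly 16 to 18 hours; plate controls were DMSO wells with cells for no effect and medium without cells for full effect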
Wnt3a cs: counter-screen for Gli-SUFU antagonists: Wnt3a reporter inhibition. 2,500 compounds, 20% hits. shares compounds with Gli-Sufu antag. Wnt-LIGHT cells, Wnt3a-driven luciferase reporter, luminescence. inhibition, % at 6.25 µM;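 active = mean inhibition above about 25%, limit read from the data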
The depositor's hits bear a star.

Cc1ccc(NC(=O)c2ccccc2F)nc1 was read as NCOA2 inhibitor -60.3, NR2F2 inh -49.2, Gli-Sufu antag 99.5*, NR5A2 inv ag -114.7, SRC1 inh -140.8, NCOA3 inh -77.2, Gli-Sufu confirm -54.7, SufuKO cytotox 14.0 and Wnt3a cs 6.8.
Screening Cc1nn(C(C)(C)C)c(OC(=O)c2ccco2)c1Sc1ccccc1 returned NCOA2 inhibitor 5.7, NR2F2 inh 17.4, Gli-Sufu antag 92.4*, NR5A2 inv ag 19.2, SRC1 inh 7.2, NCOA3 inh 8.8, Gli-Sufu confirm 35.7, SufuKO cytotox 4.3 and Wnt3a cs 0.2.
Screening CCNC(=S)Nc1ccc(Oc2ccccc2)cc1 returned NCOA2 inhibitor -7.8, NR2F2 inh -0.3, Gli-Sufu antag -5.7, NR5A2 inv ag -0.8, SRC1 inh -35.3 and NCOA3 inh 10.0.
For COc1ccc(C(=O)NNC(=O)CSc2nnc3ccccn23)cc1OC the results were NCOA2 inhibitor -5.0, NR2F2 inh -14.7, Gli-Sufu antag 10.5, NR5A2 inv ag 5.9, SRC1 inh -1.4 and NCOA3 inh -18.1.
CCCCOc1cccc(C(=O)NCCc2ccccc2-c2ccccc2CCC(=O)NCc2ccccc2)c1 was read as NCOA2 inhibitor -22.0 and NR2F2 inh 6.3.
Cc1sc2ncnc(NCc3ccco3)c2c1C was read as NCOA2 inhibitor -11.8, NR2F2 inh 14.2, Gli-Sufu antag 6.6, NR5A2 inv ag 13.4, SRC1 inh -24.6 and NCOA3 inh -36.0.
`CC(C)(C)C(=O)NC1CCCCN(Cc2cccc(C(F)(F)F)c2)C1=O` (stereo not drawn) gave NCOA2 inhibitor 8.4 and NR2F2 inh 29.0.
`Cc1n[nH]c(C)c1S(=O)(=O)NCCc1ccccc1F` gave NCOA2 inhibitor -7.1 and NR2F2 inh -2.9.
Screening CC(=O)Nc1cc(-c2nn(CC(=O)N3CCCCC3)c(=O)c3ccccc23)ccc1N1CCOCC1 returned NCOA2 inhibitor 8.4, NR2F2 inh 1.5, Gli-Sufu antag 50.7, NR5A2 inv ag -1.7, SRC1 inh 2.0, NCOA3 inh 10.0, Gli-Sufu confirm 15.6, SufuKO cytotox 8.9 and Wnt3a cs -24.8.
Screening N#CCC(=O)Nc1ccc(C(=O)OCC(=O)C23CC4CC(CC(C4)C2)C3)cc1 returned NCOA2 inhibitor 14.0, NR2F2 inh -6.0, Gli-Sufu antag -7.7, NR5A2 inv ag 4.3, SRC1 inh 10.4 and NCOA3 inh -17.8.
Cc1cc(N2CCCCC2)nc(NCc2ccccc2)n1 was read as NCOA2 inhibitor 19.6, NR2F2 inh 30.2, Gli-Sufu antag 50.1, NR5A2 inv ag -2.9, SRC1 inh -1.6, NCOA3 inh 16.7, Gli-Sufu confirm 41.5, SufuKO cytotox 13.6 and Wnt3a cs 10.4.
`CN(Cc1ccco1)C(=O)CN1C(=O)C2(OCCCO2)c2ccccc21` gave NCOA2 inhibitor 10.2 and NR2F2 inh 18.9.
For CCCC(=O)NC(c1ccc(C(C)C)cc1)c1ccc2cccnc2c1O (stereo not drawn) the results were NCOA2 inhibitor 32.2, NR2F2 inh -4.0, NR5A2 inv ag 35.3, SRC1 inh -9.2 and NCOA3 inh 54.2.
Screening CN1CCC(=C2c3ccccc3Sc3ccccc32)CC1 returned NCOA2 inhibitor -6.7, NR2F2 inh -12.4, Gli-Sufu antag 56.2*, NR5A2 inv ag -14.4, SRC1 inh 1.9, NCOA3 inh 1.0, Gli-Sufu confirm 32.7, SufuKO cytotox 37.0* and Wnt3a cs -43.3.
Screening Cc1ccccc1NC(=O)C1CCCN1S(=O)(=O)c1cccnc1 (stereo not drawn) returned NCOA2 inhibitor -29.3 and NR2F2 inh 13.9.
`CCCCNC(=O)C1(C(C)=O)CC(C(=O)OCC)=NO1` (stereo not drawn) gave NCOA2 inhibitor -4.8 and NR2F2 inh 18.6.
For COc1ccc(-c2cnnc(N/N=C/c3ccc(OC)c(OC)c3)n2)cc1 the results were NCOA2 inhibitor -3.3, NR2F2 inh -12.5, Gli-Sufu antag 52.4, NR5A2 inv ag 0.3, SRC1 inh -7.2, NCOA3 inh 2.9, Gli-Sufu confirm 4.5, SufuKO cytotox 23.4 and Wnt3a cs -30.1.
Screening NC(=O)c1ccc(Br)c(S(=O)(=O)N2CCCCC2)c1 returned NCOA2 inhibitor 8.5, NR2F2 inh 0.9, Gli-Sufu antag 0.0, NR5A2 inv ag -4.6, SRC1 inh 1.6 and NCOA3 inh 0.9.
For CCC(NC(=O)NCc1ccccc1)(C(F)(F)F)C(F)(F)F the results were NCOA2 inhibitor 6.8, NR2F2 inh -1.2, Gli-Sufu antag 51.6, NR5A2 inv ag -18.8, SRC1 inh -12.2, NCOA3 inh 9.8, Gli-Sufu confirm 9.3, SufuKO cytotox 27.3* and Wnt3a cs -11.9.
Screening NC(=O)CC(NC(=O)c1ccccc1)c1ccc(N2CCC(Cc3ccccc3)CC2)c([N+](=O)[O-])c1 (stereo not drawn) returned NCOA2 inhibitor 11.8, NR2F2 inh 9.1, Gli-Sufu antag 63.0*, NR5A2 inv ag 11.2, SRC1 inh 7.3, NCOA3 inh 13.8, Gli-Sufu confirm 54.4*, SufuKO cytotox 27.1* and Wnt3a cs 10.9.
Screening CCCCc1ccc(S(=O)(=O)NCCc2ccncc2)cc1 returned NCOA2 inhibitor 28.1, NR2F2 inh 18.9, Gli-Sufu antag 15.0, NR5A2 inv ag -3.5, SRC1 inh -1.4 and NCOA3 inh 5.6.
CC(=O)CSc1nc(N)c(C#N)c(-c2cccs2)c1C#N was read as NCOA2 inhibitor 42.1, NR2F2 inh 8.7, Gli-Sufu antag -10.4, NR5A2 inv ag 45.5, SRC1 inh 22.5 and NCOA3 inh 23.9.
Screening OCC1CCCN(c2nc(CN3CCCCC3)nc3scc(-c4ccccc4)c23)C1 (stereo not drawn) returned NCOA2 inhibitor -13.1, NR2F2 inh 2.5, Gli-Sufu antag 27.6, NR5A2 inv ag -21.7, SRC1 inh 10.2 and NCOA3 inh 18.4.
CCOC(=O)C1(Cc2ccccc2)CCN(Cc2ccccc2OC)CC1 was read as NCOA2 inhibitor 11.2 and NR2F2 inh 0.6.
